{"source": "paper PMC5540273", "about": "(PLoS ONE, 2017);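 also: KINOMEscan kinase panel screen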", "data": [{"test_system": "PAK1", "conditions": "concentration: 1 μM, replicates: in singlicate; n = 1", "units": {"%Inh": "%"}, "values": [{"compound": "CCC(CC)(CC)n1cnc2c(N)ncnc21", "note": "[SKF-97620]", "%Inh": 10}, {"compound": "Cc1ccc(NC(=O)c2cccc(C#N)c2)cc1-c1ccc(C(=O)Nc2ccncc2)cc1", "note": "[GSK1398463]", "%Inh": 16}, {"compound": "CSc1nn2c(=O)cc(N3CCOCC3)nc2n1Cc1cccc(Cl)c1Cl", "note": "[GSK2347225]", "%Inh": 13}, {"compound": "FC(F)(F)c1cc(Nc2nccc(-c3c(-c4ccc(Cl)cc4)nn4ncccc34)n2)ccc1Cl", "note": "[GW829351]", "%Inh": 0}, {"compound": "CC(=O)Nc1n[nH]c2ncc(-c3ccccc3)cc12", "note": "[SB-548492]", "%Inh": 0}, {"compound": "O=C(Nc1n[nH]c2nc(-c3ccco3)c(Br)cc12)c1ccc(CN2CCCC2)cc1.O=C(O)[C@H](O)[C@@H](O)C(=O)O", "note": "[SB-742352]", "%Inh": 0}, {"compound": "O=C(NCCCN1CCCC1=O)c1cnc(NCc2cc(Cl)ccc2Cl)nc1NC1CCNCC1", "%Inh": 5}, {"compound": "Nc1nccc2scc(-c3ccc4c(c3)CCN4C(=O)Cc3cc(F)ccc3F)c12", "note": "[GSK2587663]", "%Inh": 1}, {"compound": "CN1CCC(n2cnc(-c3ccc(F)cc3)c2-c2ccnc(NC3CCNCC3)n2)CC1", "note": "[SB-229482]", "%Inh": 0}, {"compound": "Oc1ccc2ncnc(Nc3ccc(OCc4ccccc4)cc3)c2c1", "note": "[GI262866]", "%Inh": 22}, {"compound": "COc1ccc(NC(=O)c2ccc(-c3cc(-c4nnc(C)o4)ccc3C)cc2)cc1", "note": "[GW595885]", "%Inh": 0}, {"compound": "CC(C)N1CCC(n2cnc(-c3ccc(F)cc3)c2-c2ccnc(N)n2)CC1", "note": "[SB-223132]", "%Inh": 19}, {"compound": "COc1ccc(Nc2nccc(N3CCC(NC(=O)Nc4ccc5c(c4)OCO5)C3)n2)cc1", "note": "(stereo not shown) [GSK1379745]", "%Inh": 0}, {"compound": "COC(=O)c1cccc(NC(=O)NCCNc2ccnc(Nc3ccc(F)cc3)n2)c1", "note": "[GSK1379883]", "%Inh": 0}, {"compound": "COc1cc2c(Nc3cccc(NC(=O)c4ccccc4)c3)ncnc2cc1OCCCN1CCOCC1", "note": "[GSK223810]", "%Inh": 4}, {"compound": "O=C(Nc1ccccc1)Nc1ccc(Oc2ccc3nccn3n2)cc1", "%Inh": 0}, {"compound": "Nc1nc(-c2ccccn2)c(-c2ccnc3ccccc23)s1", "note": "[GW548057]", "%Inh": 0}, {"compound": "Cc1ccc(O)cc1Nc1cc(C(F)(F)F)nc2ccc(-c3ccncc3)cc12", "note": "[GW630823]", "%Inh": 21}, {"compound": "Fc1cccc(COc2ccc(Nc3ncnc4sc(-c5ccc[nH]5)cc34)cc2Cl)c1", "note": "[GW707818]", "%Inh": 6}, {"compound": "Fc1cccc(COc2ccc(Nc3ncnc4cc[nH]c34)cc2Cl)c1", "%Inh": 30}, {"compound": "Nc1nc(-c2ccc3c(N)n[nH]c3c2)cc(N2CCC[C@@H](C(=O)Nc3ccccc3)C2)n1.O=C(O)C(F)(F)F.O=C(O)C(F)(F)F", "note": "[GSK2288359]", "%Inh": 2}, {"compound": "O=C(CCO)NCCn1ccc2ncnc(Nc3ccc(Oc4cccc(C(F)(F)F)c4)c(Cl)c3)c21", "%Inh": 0}, {"compound": "CNc1nccc(-c2c(-c3ccc(F)cc3)ncn2CCCN2CCOCC2)n1", "note": "[SB-222516]", "%Inh": 65}, {"compound": "Cc1ccc(C)c(NC(=O)NCCNc2ccnc(Nc3ccc(F)cc3)n2)c1", "note": "[GSK1379878]", "%Inh": 0}, {"compound": "CC(C)(C)c1ccc(-n2cnc3c(N)ncnc32)cc1", "note": "[SKF-97263]", "%Inh": 9}, {"compound": "CS(=O)(=O)CCNCc1nc(-c2ccc3ncnc(Nc4ccc(OCc5cccc(F)c5)c(Cl)c4)c3c2)cs1.Cl", "note": "[GW583340]", "%Inh": 19}, {"compound": "CCCc1ccc(S(=O)(=O)NC2CCN(c3ccnc(Nc4ccc(OC)cc4)n3)C2)cc1", "note": "(stereo not shown) [GSK1379737]", "%Inh": 11}, {"compound": "FC(F)(F)c1ccc(-c2nn3ncccc3c2-c2ccnc(Nc3cccc(C(F)(F)F)c3)n2)cc1", "note": "[GW828205]", "%Inh": 37}, {"compound": "Cc1cccc(-c2nc(Nc3ccc4[nH]nnc4c3)c3ccccc3n2)n1", "note": "[GW867587]", "%Inh": 9}, {"compound": "O=C(Nc1ccccc1F)NC1CCN(c2ccnc(Nc3ccc(F)cc3)n2)C1", "note": "(stereo not shown) [GSK1379722]", "%Inh": 2}, {"compound": "COc1ccc(NC(=O)Nc2ccc(C)c(-c3ccc(C(=O)Nc4ccncc4)cc3)c2)cc1", "note": "[GSK1398475]", "%Inh": 0}, {"compound": "Clc1ccc(-c2cc(-c3c[nH]nc3-c3ccccn3)ccn2)cc1", "note": "[GW681251]", "%Inh": 3}, {"compound": "Clc1cc(Nc2ncnc3cc[nH]c23)ccc1OCc1ccccn1", "%Inh": 10}, {"compound": "CNc1nccc(-c2c(-c3ccc(F)cc3)ncn2C2CCN(C)CC2)n1", "note": "[SB-222903]", "%Inh": 0}, {"compound": "c1ccc(-c2ccc3c(-c4ccnc(Nc5ccc6c(c5)OCCO6)n4)cnn3n2)cc1", "note": "[GW818941]", "%Inh": 6}]}, {"test_system": "PAK2", "conditions": "concentration: 1 μM, replicates: in singlicate; n = 1", "units": {"%Inh": "%"}, "values": [{"compound": "CCC(CC)(CC)n1cnc2c(N)ncnc21", "note": "[SKF-97620]", "%Inh": 51}, {"compound": "Cc1ccc(NC(=O)c2cccc(C#N)c2)cc1-c1ccc(C(=O)Nc2ccncc2)cc1", "note": "[GSK1398463]", "%Inh": 21}, {"compound": "CSc1nn2c(=O)cc(N3CCOCC3)nc2n1Cc1cccc(Cl)c1Cl", "note": "[GSK2347225]", "%Inh": 13}, {"compound": "FC(F)(F)c1cc(Nc2nccc(-c3c(-c4ccc(Cl)cc4)nn4ncccc34)n2)ccc1Cl", "note": "[GW829351]", "%Inh": 17}, {"compound": "CC(=O)Nc1n[nH]c2ncc(-c3ccccc3)cc12", "note": "[SB-548492]", "%Inh": 32}, {"compound": "O=C(Nc1n[nH]c2nc(-c3ccco3)c(Br)cc12)c1ccc(CN2CCCC2)cc1.O=C(O)[C@H](O)[C@@H](O)C(=O)O", "note": "[SB-742352]", "%Inh": 7}, {"compound": "O=C(NCCCN1CCCC1=O)c1cnc(NCc2cc(Cl)ccc2Cl)nc1NC1CCNCC1", "%Inh": 0}, {"compound": "Nc1nccc2scc(-c3ccc4c(c3)CCN4C(=O)Cc3cc(F)ccc3F)c12", "note": "[GSK2587663]", "%Inh": 0}, {"compound": "CN1CCC(n2cnc(-c3ccc(F)cc3)c2-c2ccnc(NC3CCNCC3)n2)CC1", "note": "[SB-229482]", "%Inh": 14}, {"compound": "Oc1ccc2ncnc(Nc3ccc(OCc4ccccc4)cc3)c2c1", "note": "[GI262866]", "%Inh": 29}, {"compound": "COc1ccc(NC(=O)c2ccc(-c3cc(-c4nnc(C)o4)ccc3C)cc2)cc1", "note": "[GW595885]", "%Inh": 0}, {"compound": "CC(C)N1CCC(n2cnc(-c3ccc(F)cc3)c2-c2ccnc(N)n2)CC1", "note": "[SB-223132]", "%Inh": 23}, {"compound": "COc1ccc(Nc2nccc(N3CCC(NC(=O)Nc4ccc5c(c4)OCO5)C3)n2)cc1", "note": "(stereo not shown) [GSK1379745]", "%Inh": 6}, {"compound": "COC(=O)c1cccc(NC(=O)NCCNc2ccnc(Nc3ccc(F)cc3)n2)c1", "note": "[GSK1379883]", "%Inh": 0}, {"compound": "COc1cc2c(Nc3cccc(NC(=O)c4ccccc4)c3)ncnc2cc1OCCCN1CCOCC1", "note": "[GSK223810]", "%Inh": 0}, {"compound": "O=C(Nc1ccccc1)Nc1ccc(Oc2ccc3nccn3n2)cc1", "%Inh": 8}, {"compound": "Nc1nc(-c2ccccn2)c(-c2ccnc3ccccc23)s1", "note": "[GW548057]", "%Inh": 0}, {"compound": "Cc1ccc(O)cc1Nc1cc(C(F)(F)F)nc2ccc(-c3ccncc3)cc12", "note": "[GW630823]", "%Inh": 10}, {"compound": "Fc1cccc(COc2ccc(Nc3ncnc4sc(-c5ccc[nH]5)cc34)cc2Cl)c1", "note": "[GW707818]", "%Inh": 5}, {"compound": "Fc1cccc(COc2ccc(Nc3ncnc4cc[nH]c34)cc2Cl)c1", "%Inh": 35}, {"compound": "Nc1nc(-c2ccc3c(N)n[nH]c3c2)cc(N2CCC[C@@H](C(=O)Nc3ccccc3)C2)n1.O=C(O)C(F)(F)F.O=C(O)C(F)(F)F", "note": "[GSK2288359]", "%Inh": 0}, {"compound": "O=C(CCO)NCCn1ccc2ncnc(Nc3ccc(Oc4cccc(C(F)(F)F)c4)c(Cl)c3)c21", "%Inh": 2}, {"compound": "CNc1nccc(-c2c(-c3ccc(F)cc3)ncn2CCCN2CCOCC2)n1", "note": "[SB-222516]", "%Inh": 85}, {"compound": "Cc1ccc(C)c(NC(=O)NCCNc2ccnc(Nc3ccc(F)cc3)n2)c1", "note": "[GSK1379878]", "%Inh": 0}, {"compound": "CC(C)(C)c1ccc(-n2cnc3c(N)ncnc32)cc1", "note": "[SKF-97263]", "%Inh": 0}, {"compound": "CS(=O)(=O)CCNCc1nc(-c2ccc3ncnc(Nc4ccc(OCc5cccc(F)c5)c(Cl)c4)c3c2)cs1.Cl", "note": "[GW583340]", "%Inh": 9}, {"compound": "CCCc1ccc(S(=O)(=O)NC2CCN(c3ccnc(Nc4ccc(OC)cc4)n3)C2)cc1", "note": "(stereo not shown) [GSK1379737]", "%Inh": 9}, {"compound": "FC(F)(F)c1ccc(-c2nn3ncccc3c2-c2ccnc(Nc3cccc(C(F)(F)F)c3)n2)cc1", "note": "[GW828205]", "%Inh": 30}, {"compound": "Cc1cccc(-c2nc(Nc3ccc4[nH]nnc4c3)c3ccccc3n2)n1", "note": "[GW867587]", "%Inh": 41}, {"compound": "O=C(Nc1ccccc1F)NC1CCN(c2ccnc(Nc3ccc(F)cc3)n2)C1", "note": "(stereo not shown) [GSK1379722]", "%Inh": 16}, {"compound": "COc1ccc(NC(=O)Nc2ccc(C)c(-c3ccc(C(=O)Nc4ccncc4)cc3)c2)cc1", "note": "[GSK1398475]", "%Inh": 0}, {"compound": "Clc1ccc(-c2cc(-c3c[nH]nc3-c3ccccn3)ccn2)cc1", "note": "[GW681251]", "%Inh": 0}, {"compound": "Clc1cc(Nc2ncnc3cc[nH]c23)ccc1OCc1ccccn1", "%Inh": 29}, {"compound": "CNc1nccc(-c2c(-c3ccc(F)cc3)ncn2C2CCN(C)CC2)n1", "note": "[SB-222903]", "%Inh": 13}, {"compound": "c1ccc(-c2ccc3c(-c4ccnc(Nc5ccc6c(c5)OCCO6)n4)cnn3n2)cc1", "note": "[GW818941]", "%Inh": 28}]}]}
